Some compounds were tested as several samples or in several runs, with calls that do not always agree. The source made the active and inactive calls. The calls were made as follows: active = hit-call score of the fitted dose curve at least 0.9, where 1 is the maximum; inactive = score below 0.9.
Read-out: Monokine induced gamma interferon (MIG), CXCL9 (gene 4283)
Experiment: BSK_hDFCGF_MIG: BioMAP Diversity Plus: hDFCGF Assay for Monokine induced gamma interferon (MIG) Biomarker Activity (AID 2283063)
Conditions: primary human foreskin fibroblasts; actives raise or lower the signal
Procedure, shortened: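 Fibroblasts (human foreskin, primary) dosed, 24 h, MIG by ELISA; fit bidirectional vs DMSO.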

**Q.** With `O=C(O)C(F)(F)C(F)(F)C(F)(F)C(F)(F)C(F)(F)C(F)(F)C(F)(F)F` as the molecule, how does the AC50 read?
**A.** 30 µM (active)

**Q.** What about the outcome of the same molecule?
**A.** inactive

**Q.** How did the outcome turn out when `CNC(=O)/C=C(\C)OP(=O)(OC)OC` was run?
**A.** inactive

**Q.** Which outcome does the source give for `CC1(c2ccc(Oc3ccccc3)cc2)OC(=O)N(Nc2ccccc2)C1=O` (centres undefined) here?
**A.** inactive

**Q.** How did the outcome turn out when `O=C(Nc1ccccc1)Nc1cnns1` was run?
**A.** inactive

**Q.** With `COP(=S)(OC)Oc1ccc([N+](=O)[O-])cc1` as the molecule, how does the outcome read?
**A.** inactive

**Q.** Which AC50 does the source give for `CNC(=O)Oc1cccc(N=CN(C)C)c1` here?
**A.** 15.4 µM (active)

**Q.** For `CCCN(CCOc1c(Cl)cc(Cl)cc1Cl)C(=O)n1ccnc1`, which outcome is on record?
**A.** inactive

**Q.** With `COC(=O)c1ccccc1S(=O)(=O)NC(=O)Nc1nc(C)nc(OC)n1` as the molecule, how does the outcome read?
**A.** inactive

**Q.** How did the outcome turn out when `Cc1cc(C)nc(NC(=O)NS(=O)(=O)c2ccccc2C(=O)OC2COC2)n1` was run?
**A.** inactive

**Q.** `CCC(C)(C)C(=O)OC1=C(c2ccc(Cl)cc2Cl)C(=O)OC12CCCCC2` was tested. Which AC50 did it give?
**A.** 9.84 µM (active)

**Q.** `CNC(=O)Oc1ccccc1OC(C)C` was tested. Which outcome did it give?
**A.** inactive

**Q.** `Clc1ccccc1-c1nnc(-c2ccccc2Cl)nn1` was tested. Which outcome did it give?
**A.** inactive

**Q.** `O=C1c2ccccc2C(=O)N1SC(Cl)(Cl)Cl` was tested. Which AC50 did it give?
**A.** 18.3 µM (active)

**Q.** How did the outcome turn out when `Cc1[nH]c(=O)n(C(C)(C)C)c(=O)c1Cl` was run?
**A.** inactive

**Q.** `C[C@H]1[C@H](c2ccc(Cl)cc2)SC(=O)N1C(=O)NC1CCCCC1` was tested. Which outcome did it give?
**A.** inactive

**Q.** Which outcome does the source give for `COC(=O)c1ccccc1S(=O)(=O)NC(=O)N(C)c1nc(C)nc(OC)n1` here?
**A.** inactive

**Q.** How did the outcome turn out when `CCc1ccc(C(=O)NN(C(=O)c2cc(C)cc(C)c2)C(C)(C)C)cc1` was run?
**A.** inactive

**Q.** `CC[C@H](C)[C@H]1O[C@]2(C=C[C@@H]1C)C[C@@H]1C[C@@H](C/C=C(\C)[C@@H](O[C@H]3C[C@H](OC)[C@@H](O[C@H]4C[C@H](OC)[C@@H](O)[C@H](C)O4)[C@H](C)O3)[C@@H](C)/C=C/C=C3\CO[C@@H]4[C@H](O)C(C)=C[C@@H](C(=O)O1)[C@]34O)O2` (tested in a mixture with another compound) was tested. Which AC50 did it give?
**A.** 12.9 µM (active)

— PubChem BioAssay (EPA / NIEHS)
